Screening results deposited in PubChem BioAssay by National Center for Advancing Translational Sciences (NCATS).
FUS yeast rescue: qHTS for Suppressors of FUS Proteinopathy: Primary screen using FUS-linked yeast assay; S. cerevisiae FUS-expressing, growth rescue, OD600, 24 h; Potency, µM (doses to about 76.6 µM), usual class: activators; hit rate 0.24% among 390,000; note: nearly all actives have a fitted effect of over 55% in size
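Steps: raffinose overnight preculture; dilution to OD 0.005 in 2% galactose minimal medium; compound addition (concentration series); 24hr at 30C, 99% humidity; absorbance read at 600 nm.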
Abeta rescue: qHTS for compounds that reverse cellular toxicity of Amyloid beta (A-beta) peptide in yeast: Primary Screen | hit rate 0.063% among 410,000 | yeast expressing A-beta42, growth rescue, OD600, 48 h; response scale: 0% DMSO, 100% iron-clioquinol control | Potency, µM (series often up to 46.1 µM), most hits filed as activators; note: nearly all actives have a fitted effect of over 55% in size
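Yeast growth medium received pinned compounds, then yeast cells expressing toxic A-beta were added; plates incubated at 30 C for 48 hr. Growth read as absorbance at 600 nm, normalized to DMSO and equimolar FeCl3 plus clioquinol controls.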
TDP43 rescue: qHTS of TDP-43 Inhibitors; TDP-43 expressing yeast growth rescue, BacTiter-Glo, 24 h; Potency, µM (top dose mostly 46.1 µM), usual class: activators; hit rate 1.8% among 410,000; AID 652104, 2013; note: nearly all actives have a fitted effect of over 50% in size
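Yeast expressing TDP-43 (pregrown in raffinose, seeded at OD600=0.02 in galactose medium) exposed to compounds 24 hr at 30 deg C. Growth read by BacTiter-Glo luminescence; rescue of toxicity appears as increased signal.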
aSyn yeast inh: qHTS of alpha-syn Inhibitors. Potency, µM (highest dose often 46.1 µM), hits mostly activators. hit rate 0.14% among 370,000. Yeast expressing alpha-synuclein, growth rescue, BacTiter-Glo, 24 h; note: nearly all actives have a fitted effect of over 65% in size
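Rescue of yeast growth: cells expressing toxic alpha-synuclein, induced in galactose at OD600 0.02, incubated with compound 24 h at 30 C. ATP luminescence quantified growth; inhibitors of toxicity appear as activators.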
A number is an active result; . = inactive; ? = inconclusive; / = no result given; [ ] = another dose, or the depositor's remark. Rows were chosen to be rich in hits. Some 2.1% of all compounds tested hit in one or more screens of this group. Calls come from the whole dose curve; as a rule, active = well fitted curve in the direction sought with a large enough effect; inconclusive = small, poorly fitted or top-dose-only effect, or another doubt; inactive = no such curve, though single readings can be large; an effect the other way counts as inactive or inconclusive.

SMILES	FUS yeast rescue	Abeta rescue	TDP43 rescue	aSyn yeast inh
CCN(CC)c1ccc(C(=O)OCC(=O)NC2CCCCC2C)cc1 (stereo not drawn)	.	.	.	.
COc1cccc(CNC(=O)c2nn(C)c3c2CSc2ccccc2-3)c1	?	.	18µM	/
COc1cc2c(NC3CCN(C(C)C)CC3)nc(N3CCCN(C)CC3)nc2cc1OCCOCCN(C)C	/	/	/	.
O=C(Cn1ncc2c1-c1ccccc1OC2)N1CCN(c2ccccc2F)CC1	.	.	.	/
O=C(Nc1ccc(Br)cc1)C1CC(c2c(F)cccc2Cl)=NO1 (stereo not drawn)	.	.	11µM	.
Cc1cccc(Nc2ncccc2C(=O)NCc2cccs2)c1C	.	.	7.9µM	.
CCC(c1nnnn1Cc1cccs1)N1CCN(c2nc3ccccc3s2)CC1 (stereo not drawn)	?	.	16µM	?
O=C(COC(=O)Cc1ccccc1F)Nc1ccc(SC(F)F)cc1	.	.	10µM	.
Cc1cc2n(n1)C(c1cn(-c3ccccc3)nc1C)Nc1ccccc1-2 (stereo not drawn)	.	.	.	.
N#C/C(=C/c1ccccc1[N+](=O)[O-])c1nc(C2CC2)cs1	/	.	?	.
Clc1cccc(OCc2nc(-c3ccncc3)no2)c1	.	.	11µM	.
Cc1ccc(-c2csc3ncnc(SCC(=O)NCc4ccc5c(c4)OCO5)c23)cc1	.	.	.	.
O=C(NCCNc1ccc([N+](=O)[O-])cc1C(F)(F)F)c1ccccc1	/	.	22µM	.
Cn1cnc([N+](=O)[O-])c1S(=O)(=O)Oc1ccc(Cl)cc1	.	.	3.16µM	.
COC(=O)C(C)NC(=S)N1CCN(c2c(F)cc3c(=O)c(C(=O)O)cn(C4CC4)c3c2OC)CC1C (stereo not drawn)	31.6µM	.	?	.
COc1ccc(C2Nc3ccccc3C(=O)N2Cc2ccncc2)cc1COc1ccc(NC(C)=O)cc1 (stereo not drawn)	.	/	/	/
O=C(OCC#CCSc1nnc(-c2cccc3ccccc23)o1)c1sccc1Cl	.	/	/	/
C=CCC12C=C(OC)C(=O)C(C1=O)C(c1ccc(OC)cc1)C2C (stereo not drawn)	.	/	/	/
O=C1CSC(=S)N1c1ccccc1	/	.	.	.
Fc1cc(Br)ccc1Nc1c2c(nc3nc(-c4cccs4)nn13)CCCC2	.	.	20µM	/
O=C(NCc1nc2ccccc2[nH]1)C1=C[C@H](c2ccc(Br)cc2)C[C@H](OCc2ccc(CO)cc2)O1	?	.	?	.
O/N=C/c1ccnc(SCc2ccccc2)n1	.	.	11µM	.
Cc1ccccc1Cn1cnc2c([N+](=O)[O-])c(C)c(C)cc21	.	.	13µM	.
C1=C(c2cn(-c3nc4ccccc4s3)nn2)CCCC1	.	.	.	.
C[C@H]1[C@H](NC(=O)c2ccc(Cl)c(Cl)c2)CC[C@@]23CCCN2C(=O)CCC[C@@H]13	.	/	/	/
SMILES	FUS yeast rescue	Abeta rescue	TDP43 rescue	aSyn yeast inh
Cc1cc(C)cc(NC(=O)COC(=O)CCC2CCCC2)c1	.	.	12.6µM	.
CCCn1nc(NC(=O)C2CCCO2)c2cc3ccc(C)cc3nc21 (stereo not drawn)	.	.	.	.
COc1ccc([N+](=O)[O-])cc1NC(=O)CSCc1ccccc1C	/	.	13µM	.
CC1C2CCC(C2)C1OC(=O)c1ccccc1C(=O)O (stereo not drawn)	.	.	.	.
S=c1[nH]nc(-c2n[nH]c3c2CCC3)n1N=Cc1ccc(OCc2ccccc2)cc1	.	/	/	/
O=C1CC(c2ccc3c(c2)OCO3)N=C2N(Cc3ccc4c(c3)OCO4)C/C(=C/c3ccccc3)N12 (stereo not drawn)	.	/	/	/
Cc1ccc(-n2c(SCc3nc(-c4ccccc4C)no3)nnc2-c2ccncc2)cc1C	.	.	31.6µM	/
CC(C)c1ccc(C(=O)Nc2cc(Cl)ccc2C(=O)O)cc1	.	/	/	/
CC(C)CN1C(=O)C[C@@]2(C(=O)N(C)c3ccc(NS(=O)(=O)C4CC4)cc32)C1c1ccccc1 (stereo partly drawn)	.	/	/	/
C=CC(=O)N1CCC[C@@H](n2nc(-c3ccc(Oc4ccccc4)cc3)c3c(N)ncnc32)C1	/	/	/	.
Cc1ccccc1S(=O)Cc1ccc(C(=O)N2CCN(c3cccc(C)c3C)CC2)o1 (stereo not drawn)	.	.	35µM	/
N#Cc1c(N)[nH]c2ccc(Sc3ccccc3)cc12	/	.	22µM	.
Clc1cccc(CSc2ncn(-c3ccccc3)n2)c1	.	.	13µM	.
Cc1cc(N2CCOCC2)nc(SCC(=O)OCc2ccccc2)n1	.	.	.	.
